Sfp PPTase inh: Sfp phosphopantetheinyl transferase inhibition | 3.5% of 310,000 active | AID 1490 | Biochemical Sfp PPTase activity, qHTS | Potency, µM, inactives show largest response in the series, negative = inhibition, most hits filed as inhibitors | Q9F4F7;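 also: the enzyme is Sfp with the accession as filed and its product quenches rhodamine fluorescence; 0% = enzyme reaction without inhibitor and -100% = no enzyme wells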
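Buffer: 50 mM Hepes-Na pH 7.6, 10 mM MgCl2, 0.01% Nonidet P-40, 0.01% BSA. Enzyme 15 nM, pre-exposed to compound 15 min; substrates then added and fluorescence change tracked over 30 min.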
HP1b chromo inh: HP1-beta chromodomain-methylated histone interaction inhibition; Potency, µM (doses to about 114 µM), inactives show at the top dose activity change, negative = inhibition, usual class: inhibitors; AID 540317; AlphaScreen HP1-beta / biotin-H3K9me3 peptide binding; P83916; 0.56% of 390,000 active; also: nearly all actives have a fitted effect of over 70% in size
Target sequence (P83916 whole entry, looked up): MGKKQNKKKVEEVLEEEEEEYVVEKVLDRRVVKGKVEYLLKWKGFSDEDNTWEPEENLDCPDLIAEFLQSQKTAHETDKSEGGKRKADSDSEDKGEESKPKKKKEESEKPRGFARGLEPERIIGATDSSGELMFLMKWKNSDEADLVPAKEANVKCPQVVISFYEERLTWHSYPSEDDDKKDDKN
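HP1-beta protein (50 nM final) preincubated 30 min at room temperature with biotinylated H3(1-18)K9me3 peptide (50 nM) in PBS pH 7.4, 0.01% Tween-20, then compound added for 30 min. AlphaScreen streptavidin donor/nickel chelate acceptor beads (10 ug/mL final), 30 min dark, luminescence read.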
G9a block: G9a (human) methyltransferase inhibition; G9a H3K9 monomethylation, AlphaScreen, 2 h; Potency, µM (doses to about 102 µM), without a hit: at the highest dose activity, negative = inhibition, actives largely listed as inhibitors; 8.8% of 350,000 active; also: % is scaled to controls: 0 for no effect and ±100 for the full control effect; nearly all actives have a fitted effect of over 75% in size
Target sequence (Q96KQ7 913-1193 limits assumed): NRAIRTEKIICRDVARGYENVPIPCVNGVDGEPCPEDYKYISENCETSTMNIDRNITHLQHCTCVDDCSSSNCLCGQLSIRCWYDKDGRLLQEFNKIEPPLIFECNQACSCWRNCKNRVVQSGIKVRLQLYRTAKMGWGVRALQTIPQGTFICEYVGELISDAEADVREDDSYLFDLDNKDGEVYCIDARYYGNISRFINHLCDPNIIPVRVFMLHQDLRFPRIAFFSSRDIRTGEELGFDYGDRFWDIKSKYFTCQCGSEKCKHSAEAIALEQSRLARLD
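AlphaScreen read-out: biotin-H3K9 peptide (500 nM) methylation by 20 nM enzyme with 20 uM SAM, 2 h at room temperature after 15 min compound preincubation; anti-monomethyl H3K9 antibody plus donor/acceptor beads, 10 min dark.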
JMJD2A Tudor inh: blocks the human JMJD2A Tudor domain. O75164. AlphaScreen JMJD2A-Tudor / H3K4me3 peptide binding. Potency, µM (series often up to 114 µM), for inactives: top-dose activity change, negative = inhibition, usual class: inhibitors. 4.4% of 390,000 active. AID 504339; also: % is scaled to controls: 0 for no effect and ±100 for the full control effect; nearly all actives have a fitted effect of over 50% in size
PLK1 PBD inh: inhibitors of human PLK1 polo-box domain binding; Plk1 PBD binding of FITC phosphopeptide, fluorescence polarization; Potency, µM, without a hit: max response, negative = inhibition, hits mostly inhibitors; 2.8% of 360,000 active; AID 720504; also: series mostly up to about 57 µM; % is scaled to controls: 0 for no effect and ±100 for the full control effect; nearly all actives have a fitted effect of over 65% in size
BAZ2B inh: inhibitors of human BAZ2B bromodomain | Q9UIF8 | AlphaScreen BAZ2B-H3K14Ac peptide displacement | Potency, µM (top dose mostly 114 µM), without a hit: top-dose activity change, negative = inhibition, hits mostly inhibitors | 4.4% of 360,000 active; also: % is scaled to controls: 0 for no effect and ±100 for the full control effect; nearly all actives have a fitted effect of over 60% in size
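In this displacement format the biotinylated H3(5-23) peptide acetylated at Lys14 serves as ligand at 50 nM, with BAZ2B at 50 nM in PBS pH 7.4 containing 0.01% Tween-20. Donor and acceptor beads are 10 ug/mL final.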
* marks the source's active call; other numbers are inactive results; ? = inconclusive; . = not tested or not shown; [ ] = remark or other dose. The list is not random: actives were taken first. Their share in the collection is about 12%. Calls follow the shape of the dose curve; as a rule, active = well fitted curve in the direction sought with a large enough effect; inconclusive = small, poorly fitted or top-dose-only effect, or another doubt; inactive = no such curve, though single readings can be large; an effect the other way counts as inactive or inconclusive. Potency is read from the fitted curve at half-maximal effect.

SMILES | Sfp PPTase inh | HP1b chromo inh | G9a block | JMJD2A Tudor inh | PLK1 PBD inh | BAZ2B inh
CCC1CCC2(CC1)NNC(=S)NN2 | 56µM* | -66% | 2µM* | 50µM* | -20% | ?
O=[N+]([O-])c1ccc(CNc2cccc(F)c2)s1 | 1% | -6% | 50µM* | ? | -1% | -36%
C#CCOCCOCCOCCNc1nc(N2CCOCC2)nc(N2CCN(C(=O)[C@H]([C@@H](C)CC)n3cc([C@@H](N)CC(C)C)nn3)CC2)n1 | 12% | 31% | 11%[12.7 µM] | -19% | -14% | -9%
Clc1cccc(Cl)c1CNC1CCCC1 | -8% | 29% | ? | -12% | 3% | 11%
CN1CCN(C(=O)C2CCCN(S(=O)(=O)c3ccccc3)C2)CC1 (centres undefined) | ? | -16% | . | 20µM* | -10% | ?
O=C(CSc1ncc(-c2ccc(F)cc2)n1Cc1ccco1)Nc1ccc2c(c1)OCO2 | -11% | -56% | ? | 45µM* | -9% | 11µM*
CCN(CC)/C(Sc1ccccc1)=C(/C(Cl)=C(Cl)Cl)[N+](=O)[O-] | 6% | 17% | ? | -21% | ? | -32%
CCn1c(=O)c([N+](=O)[O-])c(NCC(O)c2ccccc2)c2ccccc21 (centres undefined) | 8% | 13% | -10%[59 µM] | 1% | -11% | -4%
CCCCCc1cc(=O)oc2c(C(CCN3CCCC3)c3ccc4c(c3)OCO4)c(OC)cc(OC)c12 (centres undefined) | 40µM* | -34% | . | 50µM* | . | .
CCCc1cc(N2CCN(C(=O)c3ccco3)CC2)n2c(nc3ccccc32)c1C#N | 56µM* | 55% | 16µM* | -6% | -12% | 17%
O=C(CCCc1nc2ccccc2s1)NC1CCOC1=O (centres undefined) | 15% | 30% | 27% | -5% | 10% | -2%
O=C(c1cccs1)c1cn(CCOc2ccccc2Cl)c2ccccc12 | . | 40% | 1%[59 µM] | -5% | . | 0%
COc1ccc(-c2cc(C(=O)Nc3ccccc3)on2)cc1 | 16% | 44% | 9% | -9% | -1% | -15%
COc1cccc(C(=O)N2CCN(Cc3ccccc3[N+](=O)[O-])CC2)c1 | -9% | ? | 11µM* | 22µM* | -15% | ?
O=C(Cc1ccc(Br)c2ccccc12)N/N=C/c1ccccn1 | -4% | 12% | 44%[59 µM] | ? | -16% | -7%
Cc1c(C(=O)NCc2ccccc2Cl)sc2ncnc(N(C)C3CCCCC3)c12 | . | 45% | -21%[59 µM] | -11% | . | 1%
Cc1ccn2c(NC3CCCC3)c(-c3ccccn3)nc2c1 | -7% | -20% | ? | 50µM* | 4% | 50µM*
CCOC(=O)c1cccc(NC(=O)CCNS(=O)(=O)c2ccc3c(c2)CCN3C(=O)CC)c1 | 19% | 25% | -2% | -6% | -4% | -4%
CC(=O)Nc1ccc(S(=O)(=O)Nc2nc3ccccc3nc2Sc2nncn2C)cc1 | ? | 26% | ? | -20% | ? | 23%
Cn1c(N)c(C(=O)CSc2nc(C3CC3)n(-c3ccccc3)n2)c(=O)[nH]c1=O | . | 24% | -6%[12.7 µM] | -15% | 0% | 6%
Fc1ccccc1C1c2[nH]c3ccccc3c2CCN1CCCn1cccn1 (centres undefined) | 3% | 5% | 40µM* | ? | -9% | -38%
NS(=O)(=O)c1ccc(CCNC(=O)CN2CCN(c3ccc(F)cc3)CC2)cc1 | 6% | 35% | 1%[59 µM] | -7% | -6% | 2%
O=C(NC(=S)Nc1ccc(CN2CCOCC2)cc1)c1ccc2c(c1)OCCO2 | ? | ? | 45µM* | ? | -12% | ?
C/C(=N\Nc1ccc(Cl)c(C(=O)O)c1)c1cc2ccccc2o1 | -14% | 12% | 28µM* | -28% | -14% | ?
Cc1ccc(C(=O)OC(C)C(=O)NC2CCCCC2C)cc1S(=O)(=O)N1CCCCC1 (centres undefined) | 11% | 32% | -3% | 6% | 2% | 0%
SMILES | Sfp PPTase inh | HP1b chromo inh | G9a block | JMJD2A Tudor inh | PLK1 PBD inh | BAZ2B inh
CCOc1ccc(-c2cc(C)n3nc(C(=O)Nc4cc(Cl)ccc4O)cc3n2)cc1 | . | 14% | -49%[59 µM] | -18% | . | 0%[57.1 µM]
Cc1ccc(CN(Cc2ccco2)C(=O)COc2cccc(C)c2C)o1 | . | 29% | -3%[59 µM] | ? | . | 9%
O=C(Nc1cccc(C(F)(F)F)c1)c1ccc(F)c(S(=O)(=O)N2CCc3ccccc3C2)c1 | . | 38% | -1%[59 µM] | -1% | . | 1%
CCN(CC)CCNC(=O)c1[nH]c2ccc(OCc3ccccc3)cc2c1C | ? | ? | 50µM* | ? | -1% | ?
c1ccc2c(c1)ncn2Cc1nnc2sc(-c3ccc4c(c3)OCO4)nn12 | -55% | ? | . | -34% | 19µM* | ?
Cc1ccc(CNC(=O)CCCOc2cc(=O)n(C)c3ccccc23)o1 | 22µM* | -2% | ? | -28% | -15% | -7%
O=C(N1CCCC1)N1CCN(S(=O)(=O)c2ccccc2)CC1 | 18% | 11% | 8% | -12% | 5% | -3%
COC(=O)c1ccc(/C=N\N2CCN(Cc3ccc(C)cc3)CC2)cc1 | 9% | 11% | 20%[2.33 µM] | -12% | -8% | -29%
Cc1cc(C(=O)COc2ccc([N+](=O)[O-])cc2)c(C)n1C1CC1 | -5% | 23% | -20% | -11% | -5% | -15%
OC[C@@H](O)C(O[C@@H]1O[C@@H](CO)[C@H](O)[C@H](O)[C@H]1O)[C@H](O)[C@@H](O)CO (some centres undefined) | 8% | . | 24%[59 µM] | . | . | .
O=C(CCc1ccccc1)NN1C(=O)C2C3C=CC(O3)C2C1=O (centres undefined) | 10µM* | 47% | 10µM* | -2% | 0% | -11%
CS(=O)(=O)c1ccc(C(=O)OCC(=O)N2CC(=O)Nc3ccccc32)cc1[N+](=O)[O-] | . | 31% | . | -21% | . | .
O=C(NCc1ccncc1)Nc1ccc2c(c1)OCO2 | -6% | 17% | 45µM* | -29% | -14% | 11%
Cc1ccc2nc3c(c(Nc4ccc(C)c(C)c4)c2c1)CCC3 | . | 2% | -45%[59 µM] | ? | . | 32µM*
CC1CCC2C(=O)OC(COc3ccc(C(C)(C)C)cc3)CN2C1c1ccc(Br)cc1 (centres undefined) | 15% | . | . | . | . | .
Cc1cc(C)n2c(Nc3ccc4c(c3)OCCO4)c(-c3ccc(C)o3)nc2n1 | 32µM* | 0% | 50µM* | -35% | 0% | ?
CCn1c(SCC(O)c2ccccc2)nnc1-c1ccccc1 (centres undefined) | 19% | 10% | 5%[59 µM] | -22% | 1% | 3%
Cn1c(C(=O)N2CCCC2)cc2c(=O)n(C)c3ccccc3c21 | 12% | 39% | 12% | -10% | -7% | -5%
O=C1c2ccccc2NC(c2ccc([N+](=O)[O-])cc2)N1O (centres undefined) | -6% | 13% | 56µM* | 0% | 4% | -29%
Cc1csc2nc(CCNS(=O)(=O)c3ccc4c(c3)OCCO4)cn12 | 6% | 14% | 50µM* | -7% | -3% | 0%
CCc1ccc([C@@H]2C[C@H]3[C@@H](CN2S(=O)(=O)c2ccc(C)cc2)C(=O)C[C@@H](c2ccccc2F)N3S(=O)(=O)c2ccc(C)cc2)cc1 | . | . | . | . | -8% | .
Cc1cc(C)nc(/N=C(\NC(=O)C(C)(C)C)Nc2ccc(F)cc2)n1 | -26% | 27% | 45µM* | 3% | -5% | -3%

Screens as filed in PubChem.
